Twelve molecules from PubChem BioAssay (Tox21) can be followed below.

Test [1] is described as follows: A CellTox Green Cytotoxicity Assay to monitor cytotoxicity in HEK293 cells - 40 hour (AID 1224871). Also: nearly all actives have a fitted effect of over 45% in size. Also: potency is read from the fitted curve at half-maximal effect. In a few lines:
(§1)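 Fluorescence intensity, read at 0, 8, 16, 24, 32 and 40 h of compound treatment, reflected dye binding to DNA of dead HEK293 cells; compounds (23 nL, DMSO) were added 5 h after plating cells with reagent.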

Test [2] is described as follows: qHTS RealTime-Glo MT Cell Viability Assay in HEK293 cells - 16 hour (AID 1224872). Also: nearly all actives have a fitted effect of over 50% in size. Also: potency is read from the fitted curve at half-maximal effect. In a few lines:
(§2)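 Assay medium contained NanoLuc luciferase plus cell-permeant prosubstrate, added with HEK293 cells at 600 cells/well. After 5 h at 37 C/5% CO2 compounds were added; plates stayed at 37 C for 40 h with serial luminescence reads.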

A short description of test [3]: qHTS RealTime-Glo MT Cell Viability Assay in HepG2 cells - 8 hour (AID 1224873). Also: nearly all actives have a fitted effect of over 55% in size. Also: potency is read from the fitted curve at half-maximal effect. The procedure, abridged:
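Real-time viability: cells seeded at 600 per well together with NanoLuc and cell-permeant prosubstrate, compounds added after 5 h incubation. Luminescence tracked at 0, 8, 16, 24, 32 and 40 h of exposure.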

Test [4] is described as follows: qHTS RealTime-Glo MT Cell Viability Assay in HEK293 cells - 40 hour (AID 1224874). Also: nearly all actives have a fitted effect of over 50% in size. Also: potency is read from the fitted curve at half-maximal effect. Conditions: RealTime-Glo luminescence; max response: active compounds read low. In a few lines: (§3)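 Viable HEK293 cells reduce a cell-permeant prosubstrate; the product diffuses out and is consumed by NanoLuc in the medium to give light. Compounds went in after a 5 h incubation and plates were read over the treatment course.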
(In qHTS, concentration-response curves come from the screen itself.)

Test [5] is described as follows: A CellTox Green Cytotoxicity Assay to monitor cytotoxicity in HEK293 cells - 24 hour (AID 1224875). Also: nearly all actives have a fitted effect of over 45% in size. Also: potency is read from the fitted curve at half-maximal effect. The procedure, abridged: as §1
Test [6] is described as follows: A CellTox Green Cytotoxicity Assay to monitor cytotoxicity in HepG2 cells - 16 hour (AID 1224876). Also: nearly all actives have a fitted effect of over 45% in size. Also: potency is read from the fitted curve at half-maximal effect. In a few lines:
(§4)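 Using 1536-well format, dye-containing HepG2 suspension was seeded, allowed 5 h at 37 C/5% CO2, dosed by pintool with compounds, positive and negative controls, and imaged for fluorescence across 40 h.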

A short description of test [7]: qHTS RealTime-Glo MT Cell Viability Assay in HepG2 cells - 32 hour (AID 1224877). Also: nearly all actives have a fitted effect of over 55% in size. Also: potency is read from the fitted curve at half-maximal effect. In a few lines: (§5)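 qHTS, HepG2, 600 cells/well, RealTime-Glo (NanoLuc + prosubstrate) added with cells; 5 h preincubation; DMSO compound addition; 37 C; luminescence at 0/8/16/24/32/40 h.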
A short description of test [8]: A CellTox Green Cytotoxicity Assay to monitor cytotoxicity in HepG2 cells - 24 hour (AID 1224878). Also: nearly all actives have a fitted effect of over 45% in size. Also: potency is read from the fitted curve at half-maximal effect. The procedure, abridged: as §4
Test [9] can be described thus: A CellTox Green Cytotoxicity Assay to monitor cytotoxicity in HepG2 cells - 40 hour (AID 1224879). Also: nearly all actives have a fitted effect of over 40% in size. Also: potency is read from the fitted curve at half-maximal effect. In a few lines:
as §4

Test [10] in a line: qHTS RealTime-Glo MT Cell Viability Assay in HEK293 cells - 0 hour (AID 1224880). In a few lines: as §3
A short description of test [11]: A CellTox Green Cytotoxicity Assay to monitor cytotoxicity in HEK293 cells - 32 hour (AID 1224881). Also: nearly all actives have a fitted effect of over 40% in size. Also: potency is read from the fitted curve at half-maximal effect. The procedure, abridged: as §1
A short description of test [12]: A CellTox Green Cytotoxicity Assay to monitor cytotoxicity in HepG2 cells - 0 hour (AID 1224882). Also: nearly all actives have a fitted effect of over 35% in size. In a few lines: as §4
Test [13] can be described thus: A CellTox Green Cytotoxicity Assay to monitor cytotoxicity in HepG2 cells - 32 hour (AID 1224883). Also: nearly all actives have a fitted effect of over 50% in size. Also: potency is read from the fitted curve at half-maximal effect. The procedure, abridged:
as §4

Test [14] is described as follows: A CellTox Green Cytotoxicity Assay to monitor cytotoxicity in HEK293 cells - 8 hour (AID 1224884). Also: nearly all actives have a fitted effect of over 35% in size. Also: potency is read from the fitted curve at half-maximal effect. In a few lines: as §1
The nature of test [15]: qHTS RealTime-Glo MT Cell Viability Assay in HepG2 cells - 16 hour (AID 1224885). Also: nearly all actives have a fitted effect of over 50% in size. Also: potency is read from the fitted curve at half-maximal effect. In a few lines:
as §5

The nature of test [16]: qHTS RealTime-Glo MT Cell Viability Assay in HEK293 cells - 24 hour (AID 1224886). Also: nearly all actives have a fitted effect of over 50% in size. Also: potency is read from the fitted curve at half-maximal effect. In a few lines: as §2
A short description of test [17]: qHTS RealTime-Glo MT Cell Viability Assay in HEK293 cells - 8 hour (AID 1224887). Also: nearly all actives have a fitted effect of over 50% in size. Also: potency is read from the fitted curve at half-maximal effect. The procedure, abridged:
as §3

Test [18] is described as follows: A CellTox Green Cytotoxicity Assay to monitor cytotoxicity in HEK293 cells - 16 hour (AID 1224888). Also: nearly all actives have a fitted effect of over 35% in size. Also: potency is read from the fitted curve at half-maximal effect. The procedure, abridged: as §1
A short description of test [19]: qHTS RealTime-Glo MT Cell Viability Assay in HepG2 cells - 0 hour (AID 1224889). Also: nearly all actives have a fitted effect of over 50% in size. The procedure, abridged: as §5
Test [20] can be described thus: A CellTox Green Cytotoxicity Assay to monitor cytotoxicity in HepG2 cells - 8 hour (AID 1224890). Also: nearly all actives have a fitted effect of over 45% in size. Also: potency is read from the fitted curve at half-maximal effect. In a few lines:
as §4

The structures appear in SMILES notation. “And” between values parts separate entries of the source, which are not always exact repeats. Equal values may be shown once. Unmarked numbers belong to inactive results. Results filed as inconclusive are left out. The source made the active and inactive calls. Calls follow the shape of the dose curve; as a rule, active = well fitted curve in the direction sought with a large enough effect in the repeat runs; inconclusive = weak or mixed curves; inactive = no such curve, though single readings can be large; an effect the other way counts as inactive or inconclusive.
% is scaled to controls: 0 for no effect and ±100 for the full control effect.

In the case of `Cc1c(N)cccc1C(F)(F)F`, the Potency entry in [1], in test [2], in test [3], in test [5], in test [6] and in [7] was “inactive” in each case. Further, the Potency entry in test [8], in test [9], in [10], in test [11], in test [12] and in [13] was “inactive” throughout. Moreover, the Potency result in test [14], in test [15], in [16], in test [17], in [18] and in test [19] was “inactive” throughout. Also, the Potency result in test [20] was “inactive”. For the same molecule, the max response in test [4] was -0.691%.
As for `CCO[Si](OCC)(OCC)OCC`, the Potency entry in test [1], in test [2], in test [3], in test [5], in test [6] and in [7] was “inactive” each time. In addition, the Potency result in test [8], in test [9], in test [10], in [11], in test [12] and in test [13] was “inactive” in each case. For the same molecule, the Potency entry in test [14], in [15], in test [16], in [17], in test [18] and in test [19] was “inactive” in each case. The Potency entry in test [20] was “inactive”. In [4], the max response was 3.28%.
Take `Cc1c(F)c(N2CCNC(C)C2)cc2c1c(=O)c(C(=O)O)cn2C1CC1` (stereo not given): the Potency entry in test [1], in [2], in test [3], in [5], in test [6] and in test [7] was “inactive” throughout. Also, the Potency entry in [8], in test [9], in test [10], in test [11], in test [12] and in [13] was “inactive” throughout. Moreover, the Potency result in test [14], in test [15], in [16], in test [17], in test [18] and in test [19] was “inactive” each time. In test [20], the Potency entry is “inactive”. The max response in [4] is 11.8%.
In the case of `Nc1ccc(NCCO)c([N+](=O)[O-])c1`, the Potency result in [1], in [2], in [3], in [5], in test [6] and in [7] was “inactive” each time. In addition, the Potency result in [8], in [9], in [10], in test [11], in [12] and in test [13] was “inactive” in each case. Further, the Potency result in test [14], in [15], in [16], in [17], in test [18] and in test [19] was “inactive” each time. The Potency result in [20] was “inactive”. Moreover, the max response in test [4] was 0.226%.
As to `O=C(O)c1cc(-c2ccc(F)cc2F)ccc1O`, the Potency entry in test [1], in test [2], in test [3], in [5], in [6] and in [7] was “inactive” in each case. The Potency result in test [8], in test [9], in [10], in [11], in test [12] and in [13] was “inactive” each time. Also, the Potency result in test [14], in [15], in [16], in test [17], in test [18] and in test [19] was “inactive” throughout. In addition, the Potency entry in test [20] is “inactive”. For the same molecule, the max response in [4] was -1.84%.
Consider `c1ccsc1`, for which the Potency result in test [1], in [2], in [3], in test [5], in test [6] and in [7] was “inactive” throughout. The Potency entry in test [8], in [9], in test [10], in test [11], in [12] and in [13] was “inactive” in each case. For the same molecule, the Potency result in test [14], in test [15], in test [16], in test [17], in test [18] and in test [19] was “inactive” in each case. Also, the Potency entry in [20] was “inactive”. The max response in test [4] is -2.24%.
With `CCCCCCCCCCCCCCCC[N+](C)(C)CC`, the Potency in test [1] was 43.8 µM (active) and 23.9 µM (active); in test [2], 21.9 µM (active) and 6.74 µM (active); in test [3], 55.1 µM (active); in test [4] it was 4.38 µM (active) and 3.38 µM (active); in test [5], 43.8 µM (active) and 23.9 µM (active); in test [6], 49.1 µM (active) and 23.9 µM (active). The Potency in [7] is 21.9 µM (active) and 21.3 µM (active); in test [8] it was 24.6 µM (active) and 21.3 µM (active); in test [9], 15.5 µM (active) and 19 µM (active); in test [11], 39 µM (active) and 21.3 µM (active); in test [13], 17.4 µM (active) and 19 µM (active); in test [14] it was 55.1 µM (active) and 23.9 µM (active). The Potency in [15] is 49.1 µM (active) and 23.9 µM (active); in test [16] it was 8.74 µM (active) and 4.77 µM (active); in [17], 21.9 µM (active); in [18], 55.1 µM (active); in test [20] it was 55.1 µM (active) and 19 µM (active). In addition, the Potency result in test [10], in [12] and in [19] was “inactive” each time.
On to `Cc1c(C)c2c(c(C)c1O)CC[C@@](C)(CCC[C@H](C)CCC[C@H](C)CCCC(C)C)O2`, for which the Potency result in test [1], in test [2], in [3], in [5], in [6] and in [7] was “inactive” in each case. Besides, the Potency entry in test [8], in test [9], in test [10], in test [11], in [12] and in [13] was “inactive” throughout. The Potency entry in [14], in [15], in test [16], in test [17], in [18] and in test [19] was “inactive” each time. The Potency result in test [20] is “inactive”. Moreover, in test [4], the max response is -14.1%.
In the case of `CCCCC/C=C\C/C=C\CCCCCCCC(=O)O`, the Potency result in [1], in [2], in test [3], in [5], in [6] and in test [7] was “inactive” throughout. Moreover, the Potency entry in test [8], in test [9], in test [10], in test [11], in [12] and in [13] was “inactive” in each case. Further, the Potency entry in test [14], in [15], in [16], in test [17], in [18] and in test [19] was “inactive” in each case. In [20], the Potency result is “inactive”. In test [4], the max response is 6.43% and 5.51%.
`CN(C)C(=O)COC(=O)Cc1ccc(OC(=O)c2ccc(N=C(N)N)cc2)cc1`: the Potency entry in [1], in test [2], in test [3], in test [5], in test [6] and in test [7] was “inactive” each time. Further, the Potency entry in [8], in [9], in test [10], in test [11], in test [12] and in test [13] was “inactive” each time. The Potency result in test [14], in test [15], in [16], in test [17], in test [18] and in [19] was “inactive” throughout. Moreover, the Potency result in test [20] is “inactive”. Moreover, the max response in test [4] is 5.33%.
On to `O=C(O)c1ccc2cc(C(=O)O)ccc2c1`, for which the Potency entry in test [1], in test [2], in test [3], in test [5], in test [6] and in [7] was “inactive” each time. Besides, the Potency entry in test [8], in [9], in [10], in test [11], in [12] and in test [13] was “inactive” in each case. Moreover, the Potency result in [14], in [15], in test [16], in test [17], in test [18] and in test [19] was “inactive” in each case. The Potency result in test [20] was “inactive”. The max response in [4] is 7.36%.
Take `OC[C@@H](O)[C@@H](O)CO`: the Potency entry in test [1], in [2], in test [3], in test [5], in test [6] and in test [7] was “inactive” each time. Also, the Potency entry in test [8], in test [9], in [10], in [11], in test [12] and in test [13] was “inactive” in each case. Also, the Potency result in test [14], in test [15], in test [16], in test [17], in test [18] and in test [19] was “inactive” each time. For the same molecule, the Potency result in [20] is “inactive”. For the same molecule, the max response in test [4] is 7.59%.
